This is part of a sample that, as a whole, favours compounds with a hit. Of some 79,000 tested, about 15% had one in any assay. Unmarked numbers belong to inactive results. Active and inactive are the calls of the source. Rule as the data show it: active = growth inhibition above about 70%; inactive = the rest.

Test [1] in a line: NCI Yeast Anticancer Drug Screen. Data for the rad50 strain (AID 155).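 Also: 0% = growth of vehicle-only cultures of the same strain.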 Particulars: S. cerevisiae rad50 strain growth inhibition; at 50.0 µM; hits give high values. Summed up:
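Yeast carrying a defined DNA repair defect were exposed to test compounds, and growth was compared with vehicle-treated controls to give percent inhibition.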

A short description of test [2]: NCI Yeast Anticancer Drug Screen. Data for the mec2-1 strain (AID 157). Particulars: S. cerevisiae mec2-1 strain, at 50.0 µM, hits give high values. Summed up: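 Mutant yeast (mec2-1) grown with compound; growth inhibition relative to vehicle control reported.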
A short description of test [3]: NCI Yeast Anticancer Drug Screen. Data for the sgs1 mgt1 strain (AID 161).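 Also: 0% = growth of cultures given vehicle only.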 Particulars: S. cerevisiae sgs1 mgt1 strain, at 50.0 µM, hits give high values. The procedure, abridged:
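This yeast growth screen uses a strain with defined DNA-repair lesions; compound-treated growth is compared with vehicle-treated growth.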

A short description of test [4]: NCI Yeast Anticancer Drug Screen. Data for the cln2 rad14 strain (AID 165).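 Also: 0% = growth equal to vehicle treated cultures.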 Particulars: S. cerevisiae cln2 rad14 strain, at 50.0 µM, hits give high values. The procedure, abridged: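 Readout is yeast growth inhibition versus vehicle-treated controls, using a strain with cln2 and rad14 alterations exposed to compound.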
Test [5] in a line: NCI Yeast Anticancer Drug Screen. Data for the bub3 strain (AID 167). Particulars: S. cerevisiae bub3 mutant strain, at 50.0 µM, hits give high values. Summed up:
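Compounds were applied to a genetically altered yeast strain carrying a cell-cycle control defect. Growth inhibition was scored against vehicle-treated controls.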

Test [6] can be described thus: NCI Yeast Anticancer Drug Screen. Data for the mlh1 rad18 strain (AID 175). Particulars: S. cerevisiae mlh1 rad18 strain growth inhibition; at 50.0 µM; hits give high values. The procedure, abridged:
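Genetically defined yeast (DNA repair-deficient) exposed to compounds; growth inhibition determined relative to vehicle.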

Turning to `N#CC(C#N)=C(C#N)C#N`, the growth inhibition is 14.1% in test [1]; 4.6% in test [2]; 1.9% in test [3]; -25.9% in test [4]; 0.05% in test [5]; 6.25% in test [6].

Consider `O=[N+]([O-])c1cccc([As](=O)(O)c2ccc(O)c([N+](=O)[O-])c2)c1`, for which the growth inhibition is 5.6% in test [1]; 10.2% in test [2]; 15.1% in test [3]; -4.3% in test [4]; 20.4% in test [5]; 4.65% in test [6].

For the compound `CC(=O)C(C(C)=O)C(C)=O.[Cr]`, the growth inhibition in test [1] was 4.85%; in test [2], -15.1%; in test [3], -3.6%; in test [4], 11.1%; in test [5], -16.1%; in test [6], 6.45%.

For the compound `O=C1NC(=O)C(Cc2cccc(OCc3ccccc3)c2)C(=O)N1`, the growth inhibition in test [1] is 20.1%; in test [2] it was 2.2%; in test [3], -1.65%; in test [4], 5.1%; in test [5], 0.1%; in test [6], -52%.

`CCCCCCCCCSCP(=O)(OCC)OCC`: the growth inhibition is 99.5% (active) in test [1]; 99.8% (active) in test [2]; 99.7% (active) in test [3]; 98.9% (active) in test [4]; 99.5% (active) in test [5]; 99.7% (active) in test [6].

For the compound `CC12CC/C(=C3/C=CC(=O)S3)C=C1CCC1C2CCC2(C)C(O)CCC12` (stereo not given), the growth inhibition in test [1] is 23.9%; in test [2] it was -5.55%; in test [3] it was 4.95%; in test [4], 10.3%; in test [5], -19.6%; in test [6], 15.8%.

As to `CC(C)N(C(C)C)P(OCCC#N)OC1CC(n2cnc3c(=O)[nH]cnc32)OC1COC(=O)NCCCCCCNC(=O)OC(C)(C)c1ccc(-c2ccccc2)cc1` (stereo not given), the growth inhibition in test [1] was -11.2%; in test [2], -26.4%; in test [3], -27%; in test [4] it was 10%; in test [5], 12.8%; in test [6], -18.4%.

Consider `O=C(CP(=O)(O)O)c1cccs1`, for which the growth inhibition in test [1] was -10.6%; in test [2], -10.3%; in test [3], -28%; in test [4], -10.8%; in test [5], -17.8%; in test [6], -18.9%.

As to `O=P(O)(O)c1ccccc1`, the growth inhibition in test [1] is -10.4%; in test [2] it was -3.85%; in test [3], 8.85%; in test [4], -18.9%; in test [5], 2.6%; in test [6] it was 4.65%.

On to `O=C(CC(=O)C(F)(F)F)c1cccs1.O=C(CC(=O)C(F)(F)F)c1cccs1.O=C(CC(=O)C(F)(F)F)c1cccs1.[Gd]`, for which the growth inhibition in test [1] was 29.8%; in test [2], 26.2%; in test [3] it was 26.9%; in test [4], -3.25%; in test [5], 44%; in test [6], 15.9%.

For `C=COC(N)=O`, the growth inhibition in test [1] was 0.8%; in test [2] it was -2.7%; in test [3], 5.05%; in test [4], -0.9%; in test [5], 0.05%; in test [6], -8.15%.

Regarding `CC(=O)OC1CC2(C)C(=CC1C1SCCS1)CCC1C2CCC2(C)C(OC(C)=O)CCC12` (stereo not given), the growth inhibition in test [1] was -7.6%; in test [2], 3.2%; in test [3], -31.5%; in test [4] it was 14.7%; in test [5], -49.5%; in test [6] it was 11.3%.

With `Cc1cccnc1NN=O`, the growth inhibition in test [1] was -8.25%; in test [2], -23.9%; in test [3] it was -23.8%; in test [4] it was 10%; in test [5] it was -20.2%; in test [6] it was 13.6%.

As to `O=C(CF)Nc1ccc([N+](=O)[O-])cc1`, the growth inhibition in test [1] is -12.4%; in test [2], -7.25%; in test [3], -6.25%; in test [4], -15.7%; in test [5], 0.2%; in test [6], 9.1%.

With `CCCCCCC(Cn1ccnc1)c1ccc(Br)cc1` (stereo not given), the growth inhibition in test [1] is 98.2% (active); in test [2], 98.8% (active); in test [3], 95.8% (active); in test [4], 98.3% (active); in test [5] it was 99.5% (active); in test [6], 91.7% (active).

For the compound `CC(=O)[O-].CC(=O)[O-].[Mn+2].c1ccc(/C(=N\Nc2ccccn2)c2ccccn2)cc1`, the growth inhibition in test [1] was 87.8% (active); in test [2] it was 91.5% (active); in test [3] it was 90.5% (active); in test [4] it was 84.2% (active); in test [5], 89.2% (active); in test [6], 89.4% (active).

For `COc1ccc2c3c1OC1C(OC)(OC)C=C[C@@]4(Br)[C@@H](C2)N(CC2CC2)CC[C@]314` (stereo not given in full), the growth inhibition was 34.1% in test [1]; 5.6% in test [2]; -35.1% in test [3]; -8.55% in test [4]; -9.9% in test [5]; -44.6% in test [6].

Regarding `CC(=O)OC1CCC2(C)C(=CCC3C4C/C(=C\N5CCCC5)C(=O)C4(C)CCC32)C1` (stereo not given), the growth inhibition in test [1] was 51%; in test [2], 99% (active); in test [3] it was 46.8%; in test [4] it was 98.8% (active); in test [5], 97.2% (active); in test [6], 95.3% (active).

Take `Cc1nnc(NC2=NCCO2)s1`: the growth inhibition was -4.2% in test [1]; -5.5% in test [2]; -1.6% in test [3]; -28.1% in test [4]; -14.2% in test [5]; -4% in test [6].

On to `O=C(O)C(CP(=O)(O)O)=C(Cl)Cl`, for which the growth inhibition is -21.4% in test [1]; 12.3% in test [2]; -13.9% in test [3]; -8.95% in test [4]; -6.15% in test [5]; -9.75% in test [6].

These data come from PubChem BioAssay (NCI).
